Experimental data taken from PubChem BioAssay AID540303 (National Center for Advancing Translational Sciences (NCATS), 2011).
Out of some 330,000 compounds screened, about 1,000 (0.3%) were called active. Inconclusive results (about 3%) are left out. Calls come from the whole dose curve; as a rule, active = well fitted inhibition curve with a large enough effect; inconclusive = small, poorly fitted or top-dose-only effect; inactive = no such curve, though single readings can be large or run the other way; tested in mouse RAW 264.7 cells. The list comes from a sample in which actives are over-represented; it also holds similar structures and randomly drawn compounds. Where a call stands in place of a potency, no number is given.

assay: qHTS for Inhibitors of Cell Surface uPA Generation; settings: cell surface uPA generation assay; series mostly up to 38.3 µM; note: nearly all actives have a fitted effect of over 55% in size
From the text: The overall objective of this project is to perform a quantitative high throughput screen (qHTS) to identify novel compounds that inhibit the generation of cell surface urokinase activity. The urokinase plasminogen activator (uPA) is one of the two primary endogenous systems that mediate plasminogen activation into plasmin. Members of this system, including uPA and its receptor (uPAR), are overexpressed in several malignant tumors. This system plays a major role in adhesion, migration, invasion and metastasis of cancer cells. Small molecule inhibitors of the uPA system will serve as probes to understand the molecular mechanisms of the uPA cascade and better understanding the microenvironmental circumstances that facilitate the activation of plasminogen by uPA, and finally may provide novel candidate agents for anticancer drug therapy.
[…] […] Upon inhibition of the uPA activation cascade, the subsequent cell surface uPA activity-dependent translocation of LF into the cytoplasm is inhibited. ATP-Lite is used to measure intracellular ATP concentrations, which remain increased if LF entry into the cytoplasm is inhibited. This validation assay was performed using a small set of validation compounds.
NIH Chemical Genomics Center [NCGC]
NIH Molecular Libraries Probe Centers Network [MLPCN]
Assay Submitter (PI): Thomas Bugge, National Institute of Dental and Craniofacial Research, NIH
Cultured RAW 264.7 were dispensed into 1536-well clear bottom, white walled tissue culture plates at a density of 4000 cells/well and were incubated overnight (12-16 h) at 37 C in a 5% CO2 incubator. Serially diluted compounds in 23 nl DMSO were added to cells. […] Compound and reagent-treated plates were incubated for 24 h at 37 C in a 5% CO2 incubator. Perkin Elmer ATPlitetrade mark 1 step (3 ul) was then added to each well. Luminescence was detected using a Perkin Elmer ViewLuxtrade mark plate reader.
1.Dispensing RAW 264.7 cells into 1536-well, white walled tissue culture plates at a density of 4000 cells/well (4 uL).
2.Incubation at 37 C in a 5% CO2 incubator overnight.
3.Serially diluting compounds (1:5 serial dilution; 0.0024 uM to […] final concentration) in 23 nl DMSO.
5.Incubating the compound and reagent-treated plates for 24 hours at 37 C in a 5% CO2 incubator.
6.Adding ATP-Lite (3 ul).
7.Reading plates by ViewLux with an exposure length of 5 seconds.
Potency is the fitted concentration of half-maximal effect.

| SMILES | Potency |
| --- | --- |
| CCCOc1ccc(Cn2ccnc2)cc1[N+](=O)[O-] | inactive |
| Nc1ccc2[nH]c(=S)sc2c1 | inactive |
| COc1ccc(C(=O)O/N=C(\N)c2ccccn2)cc1[N+](=O)[O-] | inactive |
| CC(C)(C)c1nnc2sc(SCC(O)=C(C#N)c3nc4ccccc4[nH]3)nn2c1=O | inactive |
| COc1cccc2c1C(=O)c1c(O)c3c(c(O)c1C2=O)CC(O)(C(C)=NNC(=O)c1ccc(Cl)c(Cl)c1)CC3OC1CC(N)C(O)C(C)O1 (stereo not given) | inactive |
| COc1ccc(-c2cc3ncccc3cn2)cc1 | 10 µM (active) |
| COC(=O)Cc1nc2c(N)nc(N)nc2[nH]c1=O | inactive |
| CC1(C)CC(N2CCN(C(c3ccccc3)c3ccccc3)CC2)=CC(=[N+]2CCCCC2)C1 | 1.12 µM (active) |
| CC(=O)N1CCc2ccc(N)cc21 | inactive |
| S=C(Nc1ccccc1)Nc1ccc2ccccc2c1 | inactive |
| O=C1c2ccccc2C(=O)N1Cc1cc(-c2ccccc2Cl)no1 | inactive |
| NC(=O)c1ncn([C@@H]2O[C@H](CNCc3cnc(N4CCOCC4)s3)[C@@H](O)[C@H]2O)n1 | inactive |
| C=CCN(C(=O)Nc1ccc2c(c1)nc(C)n2C)c1ccccc1 | inactive |
| Cc1ccc2c(c1)C1CN(C)CCC1N2C(=S)Nc1ccc(OC(F)F)cc1 (stereo not given) | inactive |
| O=C(/C=C\c1ccc2c(c1)OCO2)NC1(C(=O)Nc2ccc3c(c2)OCCO3)CCCCC1 | inactive |
| CC(C=Cc1ccccc1)=NNS(=O)(=O)c1ccc([N+](=O)[O-])cc1 | inactive |
| COC(=O)c1ccc(NCc2cc(O)ccc2O)cc1 | inactive |
| C[C@@H]1ON(C)[C@H]2C[C@H]3c4cc(N5CCN(C)CC5)ccc4CCN3C(=O)[C@@H]12 | inactive |
| CC1CCN(c2ccc(C(=O)NCc3ccc4c(c3)OCO4)cc2[N+](=O)[O-])CC1 | inactive |
| CN(C(=O)CSc1nncc2ccccc12)C1CCCCC1 | inactive |
| CNN/C(N=Cc1ccc([N+](=O)[O-])s1)=N\S(=O)(=O)c1cc(C)c(Cl)cc1SCc1ccccc1 | inactive |
| O=C(NCC1(N2CCCCC2)CCCCC1)c1cccc(S(=O)(=O)Nc2ccccc2Cl)c1 | inactive |

| SMILES | Potency |
| --- | --- |
| CCOC(=O)c1ccccc1OC(=O)Oc1ccccc1C(=O)OCC | inactive |
| CC/C(=C(/c1ccccc1)c1ccc(OCC[N+](C)(C)C)cc1)c1ccccc1 | inactive |
| Cc1ccc(OCC(=O)OC(C)CN(C)Cc2ccccc2)cc1 (stereo not given) | inactive |
| CN(C(=O)c1cc2c(=O)n3ccccc3nc2s1)C1CCCCC1 | inactive |
| CCCCCOc1ccc(CSC2=NCCN2)cc1[N+](=O)[O-] | 10 µM (active) |
| OC(CNCc1ccc2c(c1)OCO2)COc1ccccc1 (stereo not given) | inactive |
| Cc1cc(NC(=O)C(C)SCC(=O)Nc2cccc(S(=O)(=O)N3CCCCCC3)c2)no1 (stereo not given) | inactive |
| CCCCOc1ccc(CSC(=N)N)cc1[N+](=O)[O-] | inactive |
| CC(=O)OC1CCC2C3CCC4=C(CC(F)C(=O)C4)C3CCC12C (stereo not given) | inactive |
| NC(CSC1(c2ccccc2)c2ccccc2-c2ccccc21)C(=O)O (stereo not given) | inactive |
| CCCCN(C(=O)CSCc1ccc(C)cc1)c1c(N)n(Cc2ccccc2)c(=O)[nH]c1=O | inactive |
| OCCN1CCN(CCO)C1=S | inactive |
| CC(NC(=O)c1ccccc1)C(=O)OCC(=O)Nc1cccc(S(=O)(=O)N2CCCC2)c1 (stereo not given) | inactive |
| O=C(NCCCn1ccnc1)c1cc(-c2ccccc2)on1 | 5.62 µM (active) |
| COc1ccc(CNc2ncnc3ccccc23)cc1 | inactive |
| CN(c1ccc2nc3ccccc3c(=O)n2n1)C1CCCCC1 | 0.794 µM (active) |
| COc1cccc(/C=C/C(=O)Nc2ccc3c(c2)OCCO3)c1 | 2.82 µM (active) |
| O=C(Cc1ccc([N+](=O)[O-])cc1)NCCc1ccc2c(c1)OCO2 | inactive |
| O=C(NN=Cc1ccccc1)c1ccccc1 | inactive |
| Cc1c(/C=N/N2C(=O)C3C4C=CC(C4)C3C2=O)c2ccccc2n1C (stereo not given) | inactive |
| CC(Nc1ccc([N+](=O)[O-])cc1[N+](=O)[O-])c1ccccc1 (stereo not given) | inactive |
| COc1cc(/C=N\NC(=O)c2nonc2N)c(OC)cc1Br | 7.94 µM (active) |

| SMILES | Potency |
| --- | --- |
| COc1ccc(-c2ccc(OC(=O)NC3CCS(=O)(=O)C3)cc2)cc1 (stereo not given) | 10 µM (active) |
| N#CC1=C(N)Oc2cc(N)ccc2C1c1ccccc1 (stereo not given) | inactive |
| CN1CCN(CCCNC(=O)c2ccc(/C=C3\Oc4ccccc4N(Cc4ccc(Cl)cc4)C3=O)cc2)CC1 | inactive |
| COc1ccc(Br)cc1/C=N/Nc1ccc(S(=O)(=O)Nc2ccccc2C(=O)O)cc1[N+](=O)[O-] | inactive |
| COc1ccc2c(c1)c(=Cc1ccc(N(C)C)cc1)c1cc(-c3ccccc3)[n+](C)n12 | inactive |
| COc1ccc2c(c1)O/C(=C\c1ccccc1O)C2=O | inactive |
| Oc1ccc(Br)cc1/C=N/Nc1ccccn1 | 2.82 µM (active) |
| N/C(=N\OC(=O)c1ccc([N+](=O)[O-])cc1)c1ccccn1 | inactive |
| CCN1/C(=C\c2ccc3ccccc3[n+]2CC)Sc2cc(C)ccc21 | 3.55 µM (active) |
| COc1ccc(OC)c(/C=C/C(=O)OCC(=O)Nc2ccc3c(c2)OCCO3)c1 | inactive |
| CCN(CC)S(=O)(=O)c1cccc(NC(=O)c2ccc(S(=O)(=O)N3CCCC3)cc2)c1 | inactive |
| COc1ccc(-c2ccc3c(c2)C2CC3CCN2CCC#N)cc1 (stereo not given) | inactive |
| CN(C)C(CNC(=O)c1cc2ccccc2o1)c1ccccc1 (stereo not given) | inactive |
| COC(=O)C(C)Oc1ccc2c(c1)O/C(=C\c1cccc(Br)c1)C2=O (stereo not given) | inactive |
| O=C(NCCCN1CCOCC1)c1ccc2c(c1)N(Cc1cccc(F)c1)C(=O)c1ccccc1S2 | inactive |
| CCC1([N+](=O)[O-])COC(c2ccc(C(C)C)cc2)OC1 (stereo not given) | inactive |
| COc1ccc(-c2ccc3c(c2)[C@@H]2C[C@H](N(C)S(=O)(=O)c4ccccc4)[C@H]([C@H](C)O)C(=O)N2CC3)cc1 | inactive |
| Oc1c(CN2CCCC2)cc(COCc2ccccc2)c2cccnc12 | 4.47 µM (active) |
| Cc1ccn2cc(C(=O)NC3CCN(Cc4ccccc4)CC3)nc2c1 | inactive |
| O=[N+]([O-])c1cc2ccccc2nc1-c1ccccc1 | inactive |
| COCC(=O)N(C)[C@H]1C[C@H]2c3cc(Oc4ccccc4C)ccc3CCN2C(=O)[C@H]1[C@H](C)O | inactive |
